Experimental data published in article PMC10812921, “Transcriptional Coactivator BOB1 (OBF1, OCA-B) Modulates the Specificity of DNA Recognition by the POU-Domain Factors OCT1 and OCT2 in a Monomeric Configuration”.

How the values were obtained:
POU1 (OCT1 POU domain) = POU1 (OCT1 POU domain) (human, UniProt P14859 260-458); assay: EMSA-SELEX-seq; no BOB1; 20 mM Tris-HCl pH 7.6, 140 mM NaCl, 10% glycerol, 0.5 mM EDTA, 0.05% Triton X-100, 0.1 mg/mL BSA, 0.1 mg/mL poly(dI-dC), 5 mM DTT, room temperature, 20 min; high values mean tight binding; details: protein: recombinant; dsDNA, one strand shown
How it was run: (§1)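 Tagged POU-domain proteins were expressed in E. coli BL21, purified under denaturing conditions and renatured. Then 30 ng was mixed with 300 ng of a PCR-amplified double-stranded random 35-nt library, with or without 28 ng coactivator protein, in 20 μL Tris–HCl pH 7.6 binding buffer for 20 min at RT. Complex bands were cut from native 6% PAGE, eluted and PCR-amplified over four rounds, then Illumina-sequenced. Binding preference is the percentage of sequenced 8-mers matching a motif pattern.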

POU2 (OCT2 POU domain) = biological target: T1, POU2 (OCT2 POU domain) (human, UniProt P09086 175-386); assay: as above; details: protein: recombinant; dsDNA, one strand shown
T1 sequence: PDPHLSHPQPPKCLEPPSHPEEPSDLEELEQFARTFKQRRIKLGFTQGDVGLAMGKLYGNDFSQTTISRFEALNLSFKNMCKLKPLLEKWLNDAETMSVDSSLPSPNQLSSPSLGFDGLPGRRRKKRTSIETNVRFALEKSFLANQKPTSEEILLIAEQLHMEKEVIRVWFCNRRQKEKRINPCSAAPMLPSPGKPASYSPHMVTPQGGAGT
How it was run: as §1

[1] = biological target: POU1 (OCT1 POU domain);BOB1 (OBF1, OCA-B) (human;human, UniProt P14859;Q16633 260-458;1-256, |); assay: EMSA-SELEX-seq; with BOB1 (ternary complex band); 20 mM Tris-HCl pH 7.6, 140 mM NaCl, 10% glycerol, 0.5 mM EDTA, 0.05% Triton X-100, 0.1 mg/mL BSA, 0.1 mg/mL poly(dI-dC), 5 mM DTT, room temperature, 20 min; high values mean tight binding; details: protein: recombinant;recombinant; copies: 1;1; dsDNA, one strand shown
How it was run: as §1

[2] = biological target: T2, POU2 (OCT2 POU domain);BOB1 (OBF1, OCA-B) (human;human, UniProt P09086;Q16633 175-386;1-256, |); assay: as above; details: protein: recombinant;recombinant; copies: 1;1; dsDNA, one strand shown
T2 sequence 1: T1 sequence
T2 sequence 2: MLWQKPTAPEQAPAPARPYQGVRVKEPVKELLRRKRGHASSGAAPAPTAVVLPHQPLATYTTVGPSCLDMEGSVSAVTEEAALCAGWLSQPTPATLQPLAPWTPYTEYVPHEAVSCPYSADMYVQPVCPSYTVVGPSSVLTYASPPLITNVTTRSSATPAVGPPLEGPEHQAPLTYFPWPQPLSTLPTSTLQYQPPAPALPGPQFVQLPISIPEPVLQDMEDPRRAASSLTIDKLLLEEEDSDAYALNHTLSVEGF
How it was run: as §1

Chain of POU1 (OCT1 POU domain) (P14859 260-458): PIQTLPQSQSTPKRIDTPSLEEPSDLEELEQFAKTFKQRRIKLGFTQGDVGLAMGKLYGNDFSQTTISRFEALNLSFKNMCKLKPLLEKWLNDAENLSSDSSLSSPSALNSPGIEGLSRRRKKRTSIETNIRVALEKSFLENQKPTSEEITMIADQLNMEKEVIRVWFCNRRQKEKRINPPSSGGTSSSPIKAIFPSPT

Sequence | binding signal (POU1 (OCT1 POU domain)) | binding signal (POU2 (OCT2 POU domain)) | binding signal [1] | binding signal [2]
ATAACAAT | 0.0622 % of ANNNNAAN 8-mers | 0.088 % of ANNNNAAN 8-mers | 0.0496 % of ANNNNAAN 8-mers | 0.0735 % of ANNNNAAN 8-mers
ATTTTAAA | 0.198 % of ANNNNAAN 8-mers | 0.204 % of ANNNNAAN 8-mers | 0.126 % of ANNNNAAN 8-mers | 0.103 % of ANNNNAAN 8-mers
AATCGAAG | 0.0408 % of ANNNNAAN 8-mers | 0.0547 % of ANNNNAAN 8-mers | 0.0531 % of ANNNNAAN 8-mers | 0.0495 % of ANNNNAAN 8-mers
ACTCGAAG | 0.0187 % of ANNNNAAN 8-mers | 0.0207 % of ANNNNAAN 8-mers | 0.0168 % of ANNNNAAN 8-mers | 0.0182 % of ANNNNAAN 8-mers
AGCTAAAC | 0.0187 % of ANNNNAAN 8-mers | 0.0236 % of ANNNNAAN 8-mers | 0.0265 % of ANNNNAAN 8-mers | 0.0256 % of ANNNNAAN 8-mers
ACGCTAAT | 0.108 % of ANNNNAAN 8-mers | 0.14 % of ANNNNAAN 8-mers | 0.046 % of ANNNNAAN 8-mers | 0.0611 % of ANNNNAAN 8-mers
AATTAAAC | 0.14 % of ANNNNAAN 8-mers | 0.194 % of ANNNNAAN 8-mers | 0.0905 % of ANNNNAAN 8-mers | 0.0966 % of ANNNNAAN 8-mers
AACATAAC | 0.0526 % of ANNNNAAN 8-mers | 0.0506 % of ANNNNAAN 8-mers | 0.0347 % of ANNNNAAN 8-mers | 0.033 % of ANNNNAAN 8-mers
AGTCAAAC | 0.0763 % of ANNNNAAN 8-mers | 0.042 % of ANNNNAAN 8-mers | 0.122 % of ANNNNAAN 8-mers | 0.0545 % of ANNNNAAN 8-mers
ATTAAAAC | 0.108 % of ANNNNAAN 8-mers | 0.122 % of ANNNNAAN 8-mers | 0.0757 % of ANNNNAAN 8-mers | 0.0718 % of ANNNNAAN 8-mers
ACCGGAAC | 0.0137 % of ANNNNAAN 8-mers | 0.0138 % of ANNNNAAN 8-mers | 0.0133 % of ANNNNAAN 8-mers | 0.0124 % of ANNNNAAN 8-mers
AGTGTAAC | 0.0217 % of ANNNNAAN 8-mers | 0.015 % of ANNNNAAN 8-mers | 0.0234 % of ANNNNAAN 8-mers | 0.0272 % of ANNNNAAN 8-mers
AGTATAAG | 0.0397 % of ANNNNAAN 8-mers | 0.0587 % of ANNNNAAN 8-mers | 0.041 % of ANNNNAAN 8-mers | 0.0454 % of ANNNNAAN 8-mers
AGCGCAAT | 0.0278 % of ANNNNAAN 8-mers | 0.0368 % of ANNNNAAN 8-mers | 0.0258 % of ANNNNAAN 8-mers | 0.0297 % of ANNNNAAN 8-mers
AGACAAAA | 0.0675 % of ANNNNAAN 8-mers | 0.0489 % of ANNNNAAN 8-mers | 0.0808 % of ANNNNAAN 8-mers | 0.0322 % of ANNNNAAN 8-mers
AAGTTAAG | 0.0568 % of ANNNNAAN 8-mers | 0.0742 % of ANNNNAAN 8-mers | 0.0539 % of ANNNNAAN 8-mers | 0.0636 % of ANNNNAAN 8-mers

Sequence | binding signal (POU1 (OCT1 POU domain)) | binding signal (POU2 (OCT2 POU domain)) | binding signal [1] | binding signal [2]
ATCCCAAT | 0.0317 % of ANNNNAAN 8-mers | 0.038 % of ANNNNAAN 8-mers | 0.025 % of ANNNNAAN 8-mers | 0.033 % of ANNNNAAN 8-mers
AGGTGAAC | 0.021 % of ANNNNAAN 8-mers | 0.0259 % of ANNNNAAN 8-mers | 0.0222 % of ANNNNAAN 8-mers | 0.0264 % of ANNNNAAN 8-mers
AGCGCAAC | 0.0103 % of ANNNNAAN 8-mers | 0.0104 % of ANNNNAAN 8-mers | 0.0125 % of ANNNNAAN 8-mers | 0.0107 % of ANNNNAAN 8-mers
ATTCGAAA | 0.0725 % of ANNNNAAN 8-mers | 0.0783 % of ANNNNAAN 8-mers | 0.0605 % of ANNNNAAN 8-mers | 0.0578 % of ANNNNAAN 8-mers
AACCCAAT | 0.0206 % of ANNNNAAN 8-mers | 0.019 % of ANNNNAAN 8-mers | 0.0273 % of ANNNNAAN 8-mers | 0.0223 % of ANNNNAAN 8-mers
AATTGAAA | 0.113 % of ANNNNAAN 8-mers | 0.131 % of ANNNNAAN 8-mers | 0.114 % of ANNNNAAN 8-mers | 0.0817 % of ANNNNAAN 8-mers
ATACTAAT | 0.17 % of ANNNNAAN 8-mers | 0.182 % of ANNNNAAN 8-mers | 0.0745 % of ANNNNAAN 8-mers | 0.11 % of ANNNNAAN 8-mers
ATATAAAA | 0.103 % of ANNNNAAN 8-mers | 0.102 % of ANNNNAAN 8-mers | 0.101 % of ANNNNAAN 8-mers | 0.0702 % of ANNNNAAN 8-mers
ACAGAAAC | 0.0278 % of ANNNNAAN 8-mers | 0.0259 % of ANNNNAAN 8-mers | 0.0269 % of ANNNNAAN 8-mers | 0.0231 % of ANNNNAAN 8-mers
ACAGTAAC | 0.0149 % of ANNNNAAN 8-mers | 0.0242 % of ANNNNAAN 8-mers | 0.0148 % of ANNNNAAN 8-mers | 0.0149 % of ANNNNAAN 8-mers
ACACCAAT | 0.0187 % of ANNNNAAN 8-mers | 0.0173 % of ANNNNAAN 8-mers | 0.0168 % of ANNNNAAN 8-mers | 0.019 % of ANNNNAAN 8-mers
ATATGAAC | 0.0389 % of ANNNNAAN 8-mers | 0.0495 % of ANNNNAAN 8-mers | 0.03 % of ANNNNAAN 8-mers | 0.0528 % of ANNNNAAN 8-mers
AGGTCAAA | 0.0587 % of ANNNNAAN 8-mers | 0.0403 % of ANNNNAAN 8-mers | 0.0632 % of ANNNNAAN 8-mers | 0.0421 % of ANNNNAAN 8-mers
ACCTGAAG | 0.0137 % of ANNNNAAN 8-mers | 0.0161 % of ANNNNAAN 8-mers | 0.0164 % of ANNNNAAN 8-mers | 0.0206 % of ANNNNAAN 8-mers
ACCGTAAT | 0.0454 % of ANNNNAAN 8-mers | 0.0529 % of ANNNNAAN 8-mers | 0.0332 % of ANNNNAAN 8-mers | 0.0495 % of ANNNNAAN 8-mers
